Screens deposited in PubChem BioAssay by National Center for Advancing Translational Sciences (NCATS).
NS1 function inh – qHTS Assay for Inhibitors of Influenza NS1 Protein Function. Potency, µM (doses to about 46.1 µM), for inactives: at the top dose activity, positive = more growth. actives 0.4% (n = 270,000); calls by dose curve; further: potency means the concentration at half of the fitted maximal effect; actives are rising curves; nearly all actives have a fitted effect of over 50% in size
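Read-out: OD600 growth recovery of NS1-expressing budding yeast. Cells grown overnight at 30C in -URA glucose medium, washed, resuspended and diluted 1:100 in 2% galactose assay medium, pH 6.0. Same strain lacking NS1 served as positive control.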
Pf growth 48h – Primary qHTS for delayed death inhibitors of the malarial parasite plastid, 48 hour incubation; P. falciparum luciferase growth in erythrocytes, 48 h; AID 504832, 2011; Potency, µM (series often up to 28.7 µM), inactives show at the highest dose activity change, negative = inhibition, actives largely listed as inhibitors; actives 5.9% (n = 310,000); further: potency means the concentration at half of the fitted maximal effect; on the % scale 0 is the no-effect control and ±100 the full control effect
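Luciferase-expressing parasites in RBCs, 2% Hct / 0.1% parasitemia final; RPMI 1640 + 0.5% Albumax; 37 C, 5% CO2, one generation; luminescence read-out, lower signal = inhibition.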
Pf growth 96h – Primary qHTS for delayed death inhibitors of the malarial parasite plastid, 96 hour incubation. P. falciparum luciferase reporter growth, 96 h. Potency, µM (highest dose often 28.7 µM), for the others: at the top dose activity change, negative = inhibition, actives largely listed as inhibitors. actives 6.9% (n = 320,000); further: potency means the concentration at half of the fitted maximal effect; on the % scale 0 is the no-effect control and ±100 the full control effect
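Delayed-death screen, second-generation endpoint: infected erythrocytes, 2% hematocrit, 0.05% parasitemia final; 96 hours at 37 C, 5% CO2; luciferase detection reagent; luminescence decrease equals reduced growth.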
Cycloheximide cs – Cycloheximide Counterscreen for Small Molecule Inhibitors of Shiga Toxin; cell reporter, cycloheximide protein synthesis inhibition counterscreen; max response, %; actives 12% (n = 300,000); AID 2314, 2010; in the data active means max response mostly above about 13%, no sharp cut-off; inactive means mostly below about 14%; further: read at 38.3 µM for the half of the compounds with a filed dose; 0% is about no effect
Shiga inhibitor – A qHTS for Small Molecule Inhibitors of Shiga Toxin; AID 2315, 2010; Vero cells, Shiga toxin protein synthesis inhibition reporter; actives 9.2% (n = 290,000); inhibition, % at 38.7 µM; in the data active means inhibition mostly above about 28%, no sharp cut-off; inactive means mostly below about 43%; further: 0% is about no effect
Active calls of the source: *; i = inactive; ? = inconclusive; . = no result given; [ ] = dose if it differs, or a comment. An excerpt weighted towards active compounds, which were near 21% of everything screened. Unless noted, the call rests on the fitted dose curve; in most records, active means well fitted inhibition curve with a large enough effect; inconclusive means small, poorly fitted or top-dose-only effect, or another doubt; inactive means no such curve, though single readings can be large or run the other way.

SMILES	NS1 function inh	Pf growth 48h	Pf growth 96h	Cycloheximide cs	Shiga inhibitor
O=C(CSc1nc2ccccc2nc1N1CCCCC1)Nc1ccc(F)cc1	8%	?	-5%	10	6
Cc1ccccc1C(=O)NC(=S)N(C)CCc1ccccn1	.	1%	-16%	2	-10
COc1ccc(NC2CCCN(C(=O)c3ccc4[nH]c(C)c(C)c4c3)C2)cc1 (stereo unspecified)	0%	?	13µM*	-2	-13
O=C(NC(=S)NCC1CCCO1)c1ccccc1 (stereo unspecified)	13%	50%	34%	31*	34*
CC(C)(C)Cc1nnc(NC(=O)c2ccc3c(c2)OCO3)s1	5%	0%	-28%	44*	48*
CCc1ccc(NC(=O)C(C)OC(=O)C2CCN(c3ccc(C(F)(F)F)cn3)CC2)cc1 (stereo unspecified)	.	?	-5%	.	.
CC(C)C(C)NC(=O)CSc1ccc(S(=O)(=O)N2CCOCC2)cn1 (stereo unspecified)	.	-8%	-7%	.	.
COc1ccc(S(=O)(=O)NCC2CCCN(Cc3ccc(O)cc3)C2)cc1 (stereo unspecified)	1%	?	24%	-3	-3
COc1cc([C@H]2Oc3c(OC)cc(CCCO[C@@H]4O[C@H](CO)[C@@H](O)[C@H](O)[C@H]4O)cc3[C@@H]2CO)ccc1O	.	13%	13%	.	.
CCCn1c(C(C)Nc2nc(-c3ccc(Cl)c([N+](=O)[O-])c3)cs2)nc2ccccc21 (stereo unspecified)	22%	13µM*	5.9µM*	-1	-10
COc1ccc2cc([C@H](C)C(=O)O)ccc2c1	-4%	-21%	-18%	-1	13
O=C(CN1C(=O)C2C3C=CC(C3)C2C1=O)Nc1ccc(S(=O)(=O)N2CCCCC2)cc1 (stereo unspecified)	6%	-11%	?	-1	-1
Cc1ccc(C)c(C(=O)COC(=O)c2cc([N+](=O)[O-])ccc2NCCO)c1	2%	13%	?	-2	-1
CCOC(=O)C1CCN(C(C(=O)Nc2ccc3c(c2)OCCO3)c2ccccc2)CC1 (stereo unspecified)	-18%	-17%	374%	-1	-3
CCN(CC)S(=O)(=O)c1ccc(/C=C/C(=O)Nc2ccc(F)cc2F)cc1	-8%	?	6.6µM*	32*	64*
COCCN(C(=O)C(C)C)c1nnc(-c2ccc(C)cc2)s1	-25%	78%	69%	29	83*
Cc1ccccc1-c1nc2ccccc2[nH]1	-11%	404%	40%	46*	95*
O=C(OCCOc1cccc(Cl)c1)c1ccc2ncsc2c1	-35%	33%	39%	17*	34
CCOc1cccc(C(=O)Nc2ccccc2C(=O)N2CCOCC2)c1	12%	?	23%	-1	-4
COc1ccccc1/C=C/C=N/n1c(-c2ccc(Cl)cc2)n[nH]c1=S	7%	?	?	6	22
Cc1cc([N+](=O)[O-])ccc1NC(=O)c1ccco1	8%	58%	?	-1	-3
CSCC[C@H](NC(=O)[C@H](Cc1ccc(OS(=O)(=O)O)cc1)NC(=O)[C@@H](N)CC(=O)O)C(=O)NCC(=O)N[C@@H](Cc1c[nH]c2ccccc12)C(=O)N[C@@H](CCSC)C(=O)N[C@@H](CC(=O)O)C(=O)N[C@@H](Cc1ccccc1)C(N)=O	.	.	.	8	-8
COC(=O)c1cccc(CSc2nnc(C)s2)c1	-11%	103%	147%	23*	97*
CC(=O)c1c(C)nc(C)nc1NC(=O)Cc1ccccc1	-8%	-6%	22%	-3	-8
COc1ccc(-n2cnc3cc(NS(=O)(=O)c4ccccc4)ccc32)cc1	7%	?	?	21*	37*
SMILES	NS1 function inh	Pf growth 48h	Pf growth 96h	Cycloheximide cs	Shiga inhibitor
COc1ccccc1NS(=O)(=O)c1ccc(NC(=O)c2nc3nc(C)cc(C(F)F)n3n2)cc1	13%	0%	.	0	-11
COCCNC(=O)C1CCN(C(=O)c2cc3sccc3n2Cc2ccc(F)cc2)CC1	.	?	8%	20	-1
CNC(=O)c1cccnc1Nc1cccc(C(F)(F)F)c1	-39%	45%	77%	27*	11
Cc1ccc(NC(=S)NNC(=S)NC2CCCCC2)cc1	.	0%	-4%	-7	35
O=C(Cc1cn2ccsc2n1)Nc1nc2c(s1)CN(Cc1ccccc1)CC2	?	.	?	-2	15
O=C(COC(=O)c1cc[n+]([O-])cc1)NCc1ccccc1Cl	.	5%	-4%	1	-2
CC1CN(C(=O)c2cccc(COc3ccccc3Cl)c2)CC(C)O1 (stereo unspecified)	-2%	134%	?	40*	135*
CC(C)Nc1nc(NC(C)C)nc(N(C)n2cnnc2)n1	5%	12%	-23%	-3	-1
Cc1ccc(-n2c(C)cc(/C=N/NC(=O)c3ccncc3)c2C)cc1	10%	?	?	25*	18
O=C(Nc1ccc(Cl)c(Cl)c1)N1CC=CCC1	-128%	273%	74%	33*	86*
O=C(CCNC(=O)N1CC(=O)Nc2ccccc21)Nc1ccc(Cl)cc1	1%	17%	2%	6	-18
CCOc1ccc(C(=O)NC(=S)NC2CCCC2)cc1[N+](=O)[O-]	18%	?	?	-2	16
COc1cc(NC(=O)c2noc3c2CCCC3)c(OC)cc1Cl	-6%	26%	28%	1	-10
O=C(NCCn1ccc2ccccc21)c1ccc(S(=O)(=O)N2CCCCC2)cc1	?	12µM*	?	3	-8
Cc1cc(Cn2nnnc2-c2ccncc2)cc(C)c1O	3%	9%	?	-2	-13
Cc1ccccc1C(=O)NCCc1nnc(SCC(=O)Nc2nc(-c3ccccc3)cs2)n1C	17%	-4%	13µM*	0	-3
Cc1[nH]nc(Nc2ccccc2)c1[N+](=O)[O-]	-21%	92%	?	31*	53
Cc1ccc(NC(=O)Nc2ccno2)cc1	-2%	-23%	-3%	16	31
O=C(CSc1ncnc2c1cnn2-c1ccccc1)NCC1CCCO1 (stereo unspecified)	.	7%	0%	.	.
CCCC(c1nnnn1CC1CCCO1)N1CCN(c2nc3ccccc3s2)CC1 (stereo unspecified)	4%[9.22 µM]	12µM*	-2%	17	-4
N#Cc1ccccc1NC(=O)Nc1cccs1	3%	?	17%	-3	-22
CC(=O)Nc1ccc(C(=O)Nc2cc(C)on2)cc1	-1%	63%	18%	32*	44*
FC(F)(F)c1cnc(-c2cnc(-c3cccnc3)nc2)c(Cl)c1	.	111%	101%	48*	116*
Cc1nn(-c2nnc(NCc3ccccc3)nn2)c(C)c1Br	-36%	0.59µM*	0.33µM*	11	17
CCCN(CC(=O)Nc1ccccc1C)C(=O)C1CCN(S(=O)(=O)c2ccccc2C(F)(F)F)CC1	.	9.3µM*	?	.	.
N/C(Cc1cccs1)=N\OC(=O)COc1ccccc1	-4%	.	?	22*	33
